The source of these data is PubChem BioAssay (NCI).

Compounds without any hit were thinned out: in the full panel of roughly 83,000, 20% have a hit.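 Each cell line was grown in a 96-well plate and treated with one concentration of compound for 48 hours. Values below 10 were considered active.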 Activity calls are given as the source filed them.

In this test the test system is MDA-MB-231 breast. The test can be described thus: NCI-60 one-dose screen, 48 h (100 = growth as untreated, 0 = no growth, -100 = all killed). The following applies: 10 µM unless noted.
As to `COc1cccc(C(=O)Cn2cc(/C=C(\C#N)S(=O)(=O)c3ccccc3)c3ccccc32)c1`, the growth was 102% (inactive). Under `CC(=O)O[C@@H]1/C=C/C(=O)N[C@@H](C)CCC/C=C/[C@@H]2CCC[C@H]21` stands 122% (inactive); under `CC(C)(C)c1ccc(C2CC(=O)C3=C(C2)Nc2ccccc2N(C(=O)c2ccccc2Cl)C3c2ccc(F)cc2)cc1` (stereo not given), 15.7% (inactive); under `O=C1/C=C/[C@@H](O)[C@@H]2C[C@@H](O)C[C@H]2/C=C/CCCCO1`, -21.2% (active).

On to `CN1CCN(c2nc(Nc3ccc(O)cc3)nc3ccccc23)CC1`, for which the growth is 66.2% (inactive).

In the case of `O=C(NN1C(=O)CSC1c1ccc(Cl)cc1)c1[nH]c2ccc(F)cc2c1-c1ccccc1` (stereo not given), the growth is 63.4% (inactive). Under `CSc1nc2c(c(=O)n1C)N=C1c3ccccc3C(=O)C1C(c1ccccc1)N2` (stereo not given) stands 82.8% (inactive); under `CCCC(=O)CC(C)=O.CCCC(=O)CC(C)=O.[Cu]`, 120% (inactive).

In the case of `N#C/C(=C\c1c(-c2ccccc2)[nH]c2ccccc12)S(=O)(=O)c1ccccc1`, the growth is 47.2% (inactive). Under `O=C(Nc1ccc(Cl)cc1)c1cc2ccccc2cc1OP(=O)(O)O` stands 55.5% (inactive). As to `CSc1nc2c(c(=O)[nH]1)N=C1c3ccccc3C(=O)C1C(c1ccccc1)N2` (stereo not given), the growth was 82.6% (inactive). With `CCOC(=O)c1c(Cl)c2c(n1Cc1ccccc1)-c1oncc1CCC2`, the growth is 64.4% (inactive).

Turning to `COc1cc([C@@H]2NC(=O)NC(C)=C2C(=O)Nc2nc(-c3ccc(Cl)cc3)cs2)ccc1O`, the growth is 92.6% (inactive). On to `N#C/C(=C\c1c(-c2ccccc2)[nH]c2ccccc12)C(=O)c1ccccc1`, for which the growth is 71.3% (inactive). Regarding `CCN(CC)c1cc(C)c2cc(NC(=O)c3cccc(OC)c3)ccc2n1`, the growth was 55.5% (inactive). Take `COc1nc2c(c(=O)n1C)N=C1c3ccccc3C(=O)C1C(c1ccccc1)N2` (stereo not given): the growth is 89.2% (inactive). Under `CCOc1ccccc1CN1CCc2nc3cc(C(C)(C)C)[nH]n3c(=O)c2C1` stands 92.3% (inactive). Consider `COc1ccc(-n2c(C(O)c3ccccc3)n[nH]c2=S)cc1` (stereo not given), for which the growth is 92.2% (inactive).

As to `N#CC(C#N)=Cc1c(-c2ccccc2)[nH]c2ccccc12`, the growth is 50.2% (inactive). Under `Nc1ccc(C2c3ccccc3Oc3ccccc32)cc1` stands 104% (inactive).
